Only some compounds are listed: those with a hit (about 5.2% of all), similar ones and a draw of the others.
HEK293 cAMP cs – qHTS Assay for Agonists of the Thyroid Stimulating Hormone Receptor: Activators of Intracellular cAMP Concentrations in Parental HEK 293. parental HEK293 CNG cAMP sensor, membrane potential fluorescence. Potency, µM (doses to about 57.1 µM), for inactives: top-dose activation, hits mostly activators. 73,000 compounds, 2.5% hits. AID 938, 2007; also: % of control where 0% means no effect; nearly all actives have a fitted effect of over 55% in size
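Parental HEK 293 cells stably expressing a cAMP-gated CNG channel were loaded with membrane potential dye containing 100 uM RO 20-1724 for 60 min. Compound added for 30 min; depolarization read as fluorescence intensity at 590 nm.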
TSHR agonist – qHTS Assay for Agonists of the Thyroid Stimulating Hormone Receptor; HEK293-CNG-TSHR cells (CNG channel as cAMP sensor), membrane potential dye, cAMP; Potency, µM (top dose mostly 57.1 µM), for the others: top-dose activation, actives largely listed as activators; 73,000 compounds, 0.48% hits; AID 926, 2007; active = well fitted activation curve with a large enough effect in the main read-out, with a control signal flat, not every such curve was filed as active; inconclusive = small, poorly fitted or top-dose-only effect, or a change in a side signal; inactive = no such curve, though single readings can be large or run the other way; % of control where 0% means no effect;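 also: the control signal comes from parental cells without the receptor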
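cAMP rise detected as CNG-channel membrane depolarization by fluorescent dye (emission 590 nm), 30 min after compound, following 60 min dye loading containing 100 uM RO 20-1724 at room temperature. Cells: TSHR/CNG HEK 293, with parental CNG HEK 293 as control.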
Luciferase inh – qHTS Assay for Inhibitors of Firefly Luciferase; purified firefly luciferase, luminescence, 8 min; Luciferin 4-monooxygenase (Photinus pyralis), P08659; 72,000 compounds, 2.2% hits; Potency, µM (highest dose often 57.1 µM), for inactives: at the highest dose activity change, negative = inhibition, most hits filed as inhibitors; AID 411, 2009; also: % is scaled to controls: 0 for no effect and ±100 for the full control effect; nearly all actives have a fitted effect of over 40% in size
Target sequence (P08659 whole entry, looked up): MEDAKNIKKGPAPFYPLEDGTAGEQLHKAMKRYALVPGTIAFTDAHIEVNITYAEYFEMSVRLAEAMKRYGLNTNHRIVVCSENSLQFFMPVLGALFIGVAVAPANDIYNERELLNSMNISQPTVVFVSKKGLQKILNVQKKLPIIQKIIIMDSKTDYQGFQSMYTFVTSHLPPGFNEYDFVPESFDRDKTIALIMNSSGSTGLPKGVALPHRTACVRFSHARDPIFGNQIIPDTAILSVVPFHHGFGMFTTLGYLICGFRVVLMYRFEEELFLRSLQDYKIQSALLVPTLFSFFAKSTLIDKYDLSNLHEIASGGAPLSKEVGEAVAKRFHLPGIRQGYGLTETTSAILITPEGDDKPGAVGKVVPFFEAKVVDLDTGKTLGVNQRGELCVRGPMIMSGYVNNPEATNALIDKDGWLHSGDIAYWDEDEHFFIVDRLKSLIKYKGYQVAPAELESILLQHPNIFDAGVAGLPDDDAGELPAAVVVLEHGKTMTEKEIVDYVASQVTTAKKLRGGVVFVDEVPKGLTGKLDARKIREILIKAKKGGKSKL
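Firefly luciferase (PKLight detection mix) with 10 uM ATP in pH 7.2 imidazole buffer (KCl, MgCl2, Tween 20, BSA). Compounds tested across a concentration series (qHTS). Luminescence read after 8 min at ambient temperature.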
PK Bst – Pyruvate Kinase; Potency, µM; 51,000 compounds, 1.2% hits; AID 361, 2006; purified pyruvate kinase, luminescence ATP production; ribose 5-phosphate activator present at AC10; in the data active = potency below about 11 µM; inconclusive = mostly about 12 µM to 25 µM;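 the screen sought inhibitors and activators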;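 also: scaled between full activation by ribose 5 phosphate and full inhibition by luteolin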
* hit, by the source's call; [ ] = remark or other dose. Unless noted, calls follow the shape of the dose curve; as a rule, active = well fitted curve in the direction sought with a large enough effect; inconclusive = small, poorly fitted or top-dose-only effect, or another doubt; inactive = no such curve, though single readings can be large; an effect the other way counts as inactive or inconclusive. Potency is read from the fitted curve at half-maximal effect.

O=C(CSC1=NCCN1)Nc1ccccc1 was read as HEK293 cAMP cs -1.8%[11.4 µM], TSHR agonist -11.4%[11.4 µM] and Luciferase inh -0.6%[11.4 µM].
For CCc1ccc2[nH]c(=O)c(CN(Cc3ccccc3)Cc3nnnn3Cc3ccco3)cc2c1 the results were HEK293 cAMP cs 25.3%, TSHR agonist 19.0%, Luciferase inh -33.0% and PK Bst >57.
COC(=O)[C@@]1(Cc2ccc(OC)cc2)[C@H]2c3cc(C(=O)N4CCCC4)n(CCO)c3C[C@H]2CN1C(=O)c1ccccc1 was read as HEK293 cAMP cs 15.7% and TSHR agonist 1.5%.
Screening COc1cccc2cc(C(=O)NCC3CCCO3)c(=O)oc12 (stereo unspecified) returned HEK293 cAMP cs -4.5%, TSHR agonist -0.5%, Luciferase inh -0.1% and PK Bst >57.
For CCc1nc(SCC(=O)Nc2cccc(C(F)(F)F)c2)c2c(=O)n(C)c(=O)n(C)c2n1 the results were HEK293 cAMP cs 5.8%, TSHR agonist -11.0% and Luciferase inh 2.3%.
For Cc1csc(SCC(=O)Nc2cccc3nsnc23)n1 the results were HEK293 cAMP cs 20µM*, TSHR agonist inconclusive, Luciferase inh 0.7% and PK Bst >57.
Screening Cc1ccc2cc3c(N)c(C(=O)N4CCOCC4)sc3nc2c1 returned HEK293 cAMP cs -7.1%, TSHR agonist -4.3%, Luciferase inh 12.6µM* and PK Bst 11.1*.
Screening COC(=O)NC(/C(C(=O)OC)=C(\C)NCc1ccccc1)c1ccco1 (stereo unspecified) returned HEK293 cAMP cs 0.5%[11.4 µM] and TSHR agonist -3.1%[11.4 µM].
`O=S(=O)(c1ccc(Oc2ccc(Br)cc2F)nc1)N1CCCCC1` gave HEK293 cAMP cs 25.1µM*, TSHR agonist inconclusive, Luciferase inh -4.9% and PK Bst >57.
`COc1cc(C(=O)NCCc2nc3ccccc3n2C)cc(OC)c1OC` gave HEK293 cAMP cs -4.5%, TSHR agonist 3.7%[11.4 µM], Luciferase inh -1.6% and PK Bst >57.
CN(C)CCSc1nnc(-c2ccccc2)o1 was read as HEK293 cAMP cs 21.9%, TSHR agonist 5.8%, Luciferase inh -12.9% and PK Bst >57.
Screening C=CCn1c(-c2ccc(OC)cc2)nc2ccccc21 returned HEK293 cAMP cs inconclusive, TSHR agonist inconclusive and Luciferase inh 25.1µM*.
For Cc1cc(C)n(CCOC(=O)c2sc3ccccc3c2Cl)n1 the results were HEK293 cAMP cs 28.2%, Luciferase inh 15.8µM* and PK Bst inactive.
For COC(=O)c1ccc(CSc2nc3c(c(=O)n2-c2ccc(F)cc2)SCC3)o1 the results were HEK293 cAMP cs 26.0%, TSHR agonist 3.16µM*, Luciferase inh -2.6% and PK Bst >57.
Screening CN1C(=O)c2ccc(N(C)C)cc2C1=O returned Luciferase inh -0.7%[25.5 µM] and PK Bst >25.6.
O=C(CSc1ccc(-c2nc3ccccc3[nH]2)cn1)N1CCN(C(=O)c2ccco2)CC1 was read as HEK293 cAMP cs 13.6%, TSHR agonist -0.5%, Luciferase inh 20µM* and PK Bst inactive.
CCOC(=O)C1CCN(C(=O)Nc2ccc3nc(C)c(C)nc3c2)CC1 was read as HEK293 cAMP cs 2.9%, TSHR agonist -2.8%, Luciferase inh -12.5% and PK Bst >57.
Screening CCCCN(CCCC)CCNC(=O)Cc1nc2c(c(=O)[nH]c(=O)n2C)n1C returned HEK293 cAMP cs 13.6%, TSHR agonist 7.9%, Luciferase inh -1.6% and PK Bst >57.
For COC(=O)[C@@]1(Cc2ccccc2)C=C[C@@H](C)N1C(=O)c1ccccc1 the results were HEK293 cAMP cs 31.6µM* and TSHR agonist inconclusive.
For CCN(c1ccccc1)c1cc(NC)[n+](C)c(C)n1 the results were HEK293 cAMP cs 31.6µM*, TSHR agonist inconclusive and Luciferase inh -0.3%.
For Cc1nn(C)c(C)c1CN(C)C(=O)c1cnn2c1NC(c1ccccc1)CC2C(F)(F)F (stereo unspecified) the results were HEK293 cAMP cs inconclusive, TSHR agonist inconclusive, Luciferase inh 3.9% and PK Bst >57.
C=CCOC(=O)C1=C(C)NC(C)=C(C(=O)OCC=C)C1c1ccc(O)cc1 was read as HEK293 cAMP cs -7.2%, TSHR agonist -12.8% and Luciferase inh 2.9%.
O=C(Nc1ccc(SC(F)F)cc1)C1=COCCO1 was read as HEK293 cAMP cs 0.3%, TSHR agonist -3.1%, Luciferase inh 25.1µM* and PK Bst inactive.
`Cc1nc2nc(-c3ccco3)[nH]n2c(=O)c1Cc1ccccc1` gave HEK293 cAMP cs 20.9%, TSHR agonist 21.1%, Luciferase inh 1.7% and PK Bst >57.
Screening O=c1cnn(-c2ccccc2)c(-c2ccccc2)c1 returned HEK293 cAMP cs -7.9%, TSHR agonist -7.5% and Luciferase inh 12.6µM*.
`Cc1ccc(C2=N/C(=C/N3CCOCC3)C(=O)O2)cc1` gave HEK293 cAMP cs -3.4%, TSHR agonist -5.2% and Luciferase inh 20µM*.
For Cc1ccc2nc(-c3cccc(NC(=O)c4ccco4)c3)[nH]c2c1 the results were HEK293 cAMP cs 21.5%, TSHR agonist 17.6%, Luciferase inh 10µM* and PK Bst 6.36*.
For COc1ccc(-c2cc(C(=O)N3CCCc4ccccc43)no2)cc1OC the results were HEK293 cAMP cs 25.1µM*, TSHR agonist inconclusive, Luciferase inh -2.9% and PK Bst >57.
For Cc1cc(C)n(-c2nc3c(c(=O)[nH]c(=O)n3C)n2Cc2ccccc2)n1 the results were HEK293 cAMP cs 4.4%, TSHR agonist 5.3%, Luciferase inh -2.3% and PK Bst >57.
For Cc1ccc(-c2nc(-c3nccc4ccccc34)oc2-c2ccccc2)cc1 the results were HEK293 cAMP cs 6.7%[11.4 µM], TSHR agonist 0.3%[11.4 µM] and Luciferase inh 3.16µM*.
`CCCCNc1nc2ccccc2n1CC(=O)N1CCc2ccccc2C1` gave HEK293 cAMP cs 2µM*, TSHR agonist inconclusive, Luciferase inh -2.8% and PK Bst >57.
CCOC(=O)c1ccc2nc(NC(=O)c3cccs3)sc2c1 was read as HEK293 cAMP cs 10.4%, TSHR agonist 9.1%, Luciferase inh 7.94µM* and PK Bst inactive.
For O=C(CSc1nc(-c2ccco2)cc(C(F)(F)F)n1)Nc1ccc(C(=O)N2CCCCC2)cc1 the results were HEK293 cAMP cs 8.8%, TSHR agonist -1.0% and Luciferase inh 0.5%.
COc1cccc(-n2nnc3c(=O)n(Cc4ccc(C)cc4)cnc32)c1 was read as HEK293 cAMP cs 15.8µM*, TSHR agonist inconclusive, Luciferase inh 1.5% and PK Bst >57.
`CCOC(=O)c1ccccc1NC(=O)c1ccc(N(C)S(C)(=O)=O)cc1` gave HEK293 cAMP cs 8.0%, Luciferase inh -2.7% and PK Bst >57.
